Assay [1] deals with Homeodomain-interacting protein kinase 2 (Homo sapiens) (UniProt Q9H2X6). Particulars: at 10 µM; call rule not given here.
Assay [2] concerns the target Homeodomain-interacting protein kinase 3 (Homo sapiens) (UniProt Q9H422). Conditions: at 1 µM.
For assay [3] the target is unchanged. Particulars: at 10 µM.
For assay [4], the target named is T1, Serine/threonine-protein kinase haspin (Homo sapiens) (UniProt Q8TF76).
T1 sequence (whole entry): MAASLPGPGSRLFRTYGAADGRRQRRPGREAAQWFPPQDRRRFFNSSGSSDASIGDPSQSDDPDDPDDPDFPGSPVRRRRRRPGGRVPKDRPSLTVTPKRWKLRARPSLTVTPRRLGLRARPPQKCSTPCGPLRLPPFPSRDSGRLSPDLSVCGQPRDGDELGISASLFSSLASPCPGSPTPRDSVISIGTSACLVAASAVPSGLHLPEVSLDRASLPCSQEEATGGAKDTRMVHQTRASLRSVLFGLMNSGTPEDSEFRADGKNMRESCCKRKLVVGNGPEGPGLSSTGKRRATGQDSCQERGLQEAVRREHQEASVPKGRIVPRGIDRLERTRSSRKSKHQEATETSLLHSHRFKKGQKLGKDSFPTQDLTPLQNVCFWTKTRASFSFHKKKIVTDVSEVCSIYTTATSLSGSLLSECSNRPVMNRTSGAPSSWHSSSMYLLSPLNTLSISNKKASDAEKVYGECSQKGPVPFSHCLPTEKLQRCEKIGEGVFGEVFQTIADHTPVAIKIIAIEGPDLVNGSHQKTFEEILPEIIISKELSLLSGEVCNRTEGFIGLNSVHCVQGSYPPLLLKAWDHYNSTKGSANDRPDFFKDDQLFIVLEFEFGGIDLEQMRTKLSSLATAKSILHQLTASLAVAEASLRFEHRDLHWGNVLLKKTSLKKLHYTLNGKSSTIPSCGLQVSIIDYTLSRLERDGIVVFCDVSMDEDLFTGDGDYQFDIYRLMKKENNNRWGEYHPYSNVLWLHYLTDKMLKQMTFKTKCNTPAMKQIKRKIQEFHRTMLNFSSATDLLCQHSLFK
Conditions: at 1 µM.

The target of assay [5] is T1, Serine/threonine-protein kinase haspin (Homo sapiens). Conditions: at 10 µM.
For assay [6], the target named is Tyrosine-protein kinase HCK (Homo sapiens) (UniProt P08631). Particulars: at 1 µM.
Sequence of Tyrosine-protein kinase HCK (Homo sapiens) (P08631 2-526 limits assumed): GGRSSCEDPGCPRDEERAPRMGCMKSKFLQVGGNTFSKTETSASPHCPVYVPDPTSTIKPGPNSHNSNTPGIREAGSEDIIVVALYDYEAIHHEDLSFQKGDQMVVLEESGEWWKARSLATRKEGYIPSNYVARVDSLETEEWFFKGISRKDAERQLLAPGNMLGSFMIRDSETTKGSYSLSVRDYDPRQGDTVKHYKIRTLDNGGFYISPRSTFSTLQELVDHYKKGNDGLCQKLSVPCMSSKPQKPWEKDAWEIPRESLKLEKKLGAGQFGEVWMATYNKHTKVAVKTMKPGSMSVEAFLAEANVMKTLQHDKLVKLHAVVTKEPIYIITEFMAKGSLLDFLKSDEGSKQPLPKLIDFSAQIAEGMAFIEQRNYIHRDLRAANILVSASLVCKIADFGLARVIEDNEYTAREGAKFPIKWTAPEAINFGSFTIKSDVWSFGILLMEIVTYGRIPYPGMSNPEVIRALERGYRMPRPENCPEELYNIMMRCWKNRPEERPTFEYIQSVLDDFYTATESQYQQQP
The target is the same in assay [7]. Particulars: at 10 µM.
Assay [8] shares this target. Particulars: at 1 µM. The source holds these as a separate data set.
Assay [9] has the same target. Particulars: at 10 µM. This is another data set of the same source.
Assay [10] concerns the target Insulin-like growth factor 1 receptor (Homo sapiens) (UniProt P08069). Conditions: at 1 µM.
For assay [11] the target is unchanged. Particulars: at 10 µM.
Assay [12] has as its target T2, Protein kinase C zeta type (Homo sapiens) (UniProt Q05513).
T2 sequence (whole entry): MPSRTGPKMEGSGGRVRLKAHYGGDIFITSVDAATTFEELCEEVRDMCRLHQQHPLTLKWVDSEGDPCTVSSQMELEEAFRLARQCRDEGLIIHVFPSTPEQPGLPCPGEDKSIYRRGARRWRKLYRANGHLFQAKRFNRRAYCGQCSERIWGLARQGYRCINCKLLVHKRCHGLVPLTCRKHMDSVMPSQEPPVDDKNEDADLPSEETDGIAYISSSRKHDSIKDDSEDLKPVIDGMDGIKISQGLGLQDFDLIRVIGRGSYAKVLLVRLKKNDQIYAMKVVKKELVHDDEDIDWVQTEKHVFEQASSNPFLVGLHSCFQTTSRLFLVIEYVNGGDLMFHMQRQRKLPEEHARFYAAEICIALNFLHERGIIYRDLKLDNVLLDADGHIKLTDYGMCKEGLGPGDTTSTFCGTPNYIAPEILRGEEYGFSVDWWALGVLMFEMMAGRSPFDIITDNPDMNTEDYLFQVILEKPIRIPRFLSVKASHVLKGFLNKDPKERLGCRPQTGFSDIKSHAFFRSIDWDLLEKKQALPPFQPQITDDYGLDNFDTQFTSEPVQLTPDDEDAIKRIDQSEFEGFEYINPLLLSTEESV
Conditions: at 10 µM.

Assay [13] has as its target Protein kinase C eta type (Homo sapiens) (UniProt P24723). Particulars: at 1 µM.
For assay [14] the target is unchanged. Particulars: at 10 µM.
Assay [15] has as its target Protein kinase C theta type (Homo sapiens) (UniProt Q04759). Particulars: at 1 µM.
Assay [16] shares this target. Conditions: at 10 µM.
Assay [17] concerns the target T3, Protein kinase C iota type (Homo sapiens) (UniProt P41743).
T3 sequence (whole entry): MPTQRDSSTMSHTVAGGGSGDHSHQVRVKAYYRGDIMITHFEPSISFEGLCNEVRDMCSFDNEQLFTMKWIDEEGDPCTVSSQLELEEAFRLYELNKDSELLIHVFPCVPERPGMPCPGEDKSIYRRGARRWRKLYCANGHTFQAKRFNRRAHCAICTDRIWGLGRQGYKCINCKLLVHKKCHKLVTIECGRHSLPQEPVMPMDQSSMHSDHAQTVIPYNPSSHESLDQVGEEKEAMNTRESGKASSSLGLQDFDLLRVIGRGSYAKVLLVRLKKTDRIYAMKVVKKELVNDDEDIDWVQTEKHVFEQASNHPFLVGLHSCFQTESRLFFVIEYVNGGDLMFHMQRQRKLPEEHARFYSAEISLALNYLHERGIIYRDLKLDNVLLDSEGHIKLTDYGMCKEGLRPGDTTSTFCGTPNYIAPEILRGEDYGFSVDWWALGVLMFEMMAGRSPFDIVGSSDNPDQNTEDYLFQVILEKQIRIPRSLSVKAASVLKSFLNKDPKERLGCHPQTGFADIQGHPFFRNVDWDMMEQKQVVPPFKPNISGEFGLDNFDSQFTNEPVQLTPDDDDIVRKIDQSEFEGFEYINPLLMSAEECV
Conditions: at 1 µM.

In assay [18] the target is T3, Protein kinase C iota type (Homo sapiens). Conditions: at 10 µM.
Assay [19] concerns the target T4, Serine/threonine-protein kinase D1 (Homo sapiens) (UniProt Q15139).
T4 sequence (whole entry): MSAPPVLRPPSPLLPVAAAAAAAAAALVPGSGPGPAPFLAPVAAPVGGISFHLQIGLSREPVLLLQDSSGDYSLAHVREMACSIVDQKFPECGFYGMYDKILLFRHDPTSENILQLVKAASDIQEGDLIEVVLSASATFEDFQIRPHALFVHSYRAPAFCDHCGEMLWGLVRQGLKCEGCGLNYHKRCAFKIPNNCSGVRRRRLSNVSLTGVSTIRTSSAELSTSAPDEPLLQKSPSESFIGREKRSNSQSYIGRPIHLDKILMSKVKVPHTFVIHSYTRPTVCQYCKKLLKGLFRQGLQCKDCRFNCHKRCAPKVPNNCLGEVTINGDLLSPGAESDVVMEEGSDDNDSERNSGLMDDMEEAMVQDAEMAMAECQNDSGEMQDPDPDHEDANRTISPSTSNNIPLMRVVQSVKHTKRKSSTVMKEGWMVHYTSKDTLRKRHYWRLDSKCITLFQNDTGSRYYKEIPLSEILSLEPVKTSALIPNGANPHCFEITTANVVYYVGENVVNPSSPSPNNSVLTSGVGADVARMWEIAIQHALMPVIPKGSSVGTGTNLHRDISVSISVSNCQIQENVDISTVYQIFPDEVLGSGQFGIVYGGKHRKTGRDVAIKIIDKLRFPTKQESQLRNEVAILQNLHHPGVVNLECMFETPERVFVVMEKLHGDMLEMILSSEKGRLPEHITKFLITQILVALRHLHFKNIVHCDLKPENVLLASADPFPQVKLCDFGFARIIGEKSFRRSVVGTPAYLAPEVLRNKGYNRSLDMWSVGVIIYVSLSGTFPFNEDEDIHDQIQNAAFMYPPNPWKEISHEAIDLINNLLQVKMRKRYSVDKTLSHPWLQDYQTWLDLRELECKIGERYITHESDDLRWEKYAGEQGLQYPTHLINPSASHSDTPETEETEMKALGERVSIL
Conditions: at 1 µM.

Assay [20] concerns the target T4, Serine/threonine-protein kinase D1 (Homo sapiens). Conditions: at 10 µM.

Sequence of Insulin-like growth factor 1 receptor (Homo sapiens) (P08069 31-736 limits assumed): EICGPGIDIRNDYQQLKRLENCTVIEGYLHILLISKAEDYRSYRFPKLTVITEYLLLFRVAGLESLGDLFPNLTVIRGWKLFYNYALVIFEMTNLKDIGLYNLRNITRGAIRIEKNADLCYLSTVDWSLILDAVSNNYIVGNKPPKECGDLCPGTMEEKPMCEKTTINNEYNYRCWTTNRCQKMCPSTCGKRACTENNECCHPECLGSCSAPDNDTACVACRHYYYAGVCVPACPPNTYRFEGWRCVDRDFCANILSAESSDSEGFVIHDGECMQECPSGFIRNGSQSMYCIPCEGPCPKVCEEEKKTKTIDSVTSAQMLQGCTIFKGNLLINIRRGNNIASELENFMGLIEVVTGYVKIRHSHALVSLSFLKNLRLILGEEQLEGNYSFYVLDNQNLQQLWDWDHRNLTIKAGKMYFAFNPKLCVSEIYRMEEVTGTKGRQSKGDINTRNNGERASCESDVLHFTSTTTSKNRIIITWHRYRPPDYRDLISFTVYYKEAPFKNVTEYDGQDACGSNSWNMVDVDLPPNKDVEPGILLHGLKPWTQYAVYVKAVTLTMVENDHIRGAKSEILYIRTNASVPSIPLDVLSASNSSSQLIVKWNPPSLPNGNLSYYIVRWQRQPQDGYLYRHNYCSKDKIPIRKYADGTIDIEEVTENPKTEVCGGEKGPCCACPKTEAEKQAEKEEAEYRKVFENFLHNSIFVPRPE
Sequence of Insulin-like growth factor 1 receptor (Homo sapiens) (P08069 741-1367 limits assumed): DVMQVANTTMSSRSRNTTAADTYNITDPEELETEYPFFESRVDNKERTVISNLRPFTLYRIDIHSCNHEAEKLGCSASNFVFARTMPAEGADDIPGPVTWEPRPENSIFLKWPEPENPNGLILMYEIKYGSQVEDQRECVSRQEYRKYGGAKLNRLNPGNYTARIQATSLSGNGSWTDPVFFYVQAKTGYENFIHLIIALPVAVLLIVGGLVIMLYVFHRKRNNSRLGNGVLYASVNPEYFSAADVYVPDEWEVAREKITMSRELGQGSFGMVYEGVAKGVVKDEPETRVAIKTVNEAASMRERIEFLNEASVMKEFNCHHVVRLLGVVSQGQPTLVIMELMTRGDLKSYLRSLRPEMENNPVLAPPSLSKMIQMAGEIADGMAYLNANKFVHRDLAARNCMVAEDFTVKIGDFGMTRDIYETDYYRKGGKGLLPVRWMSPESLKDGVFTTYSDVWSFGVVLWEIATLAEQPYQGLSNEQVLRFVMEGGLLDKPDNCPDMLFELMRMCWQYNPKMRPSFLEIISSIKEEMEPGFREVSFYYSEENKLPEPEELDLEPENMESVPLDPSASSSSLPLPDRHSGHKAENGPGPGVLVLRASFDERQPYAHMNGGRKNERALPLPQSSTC
Sequence of Protein kinase C theta type (Homo sapiens) (Q04759 whole entry, looked up): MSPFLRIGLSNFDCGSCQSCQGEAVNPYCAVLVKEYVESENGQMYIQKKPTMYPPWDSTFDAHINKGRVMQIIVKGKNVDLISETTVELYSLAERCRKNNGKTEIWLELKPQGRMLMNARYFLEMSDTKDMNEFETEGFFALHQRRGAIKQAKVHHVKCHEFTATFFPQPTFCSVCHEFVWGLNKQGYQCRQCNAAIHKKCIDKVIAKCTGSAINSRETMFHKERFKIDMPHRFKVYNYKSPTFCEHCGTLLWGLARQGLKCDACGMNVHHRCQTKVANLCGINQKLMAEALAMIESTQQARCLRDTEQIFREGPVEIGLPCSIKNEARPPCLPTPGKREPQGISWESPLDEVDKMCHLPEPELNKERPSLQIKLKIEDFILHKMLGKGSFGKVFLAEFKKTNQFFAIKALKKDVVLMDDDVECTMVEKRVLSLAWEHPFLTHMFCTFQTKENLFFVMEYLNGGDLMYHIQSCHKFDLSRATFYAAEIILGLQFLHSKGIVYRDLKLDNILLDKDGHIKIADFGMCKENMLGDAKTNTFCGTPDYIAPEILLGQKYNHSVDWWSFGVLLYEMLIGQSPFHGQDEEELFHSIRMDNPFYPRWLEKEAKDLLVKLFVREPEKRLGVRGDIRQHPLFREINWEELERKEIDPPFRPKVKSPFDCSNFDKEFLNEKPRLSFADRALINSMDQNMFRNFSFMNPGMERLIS
Sequence of Homeodomain-interacting protein kinase 2 (Homo sapiens) (Q9H2X6 whole entry, looked up): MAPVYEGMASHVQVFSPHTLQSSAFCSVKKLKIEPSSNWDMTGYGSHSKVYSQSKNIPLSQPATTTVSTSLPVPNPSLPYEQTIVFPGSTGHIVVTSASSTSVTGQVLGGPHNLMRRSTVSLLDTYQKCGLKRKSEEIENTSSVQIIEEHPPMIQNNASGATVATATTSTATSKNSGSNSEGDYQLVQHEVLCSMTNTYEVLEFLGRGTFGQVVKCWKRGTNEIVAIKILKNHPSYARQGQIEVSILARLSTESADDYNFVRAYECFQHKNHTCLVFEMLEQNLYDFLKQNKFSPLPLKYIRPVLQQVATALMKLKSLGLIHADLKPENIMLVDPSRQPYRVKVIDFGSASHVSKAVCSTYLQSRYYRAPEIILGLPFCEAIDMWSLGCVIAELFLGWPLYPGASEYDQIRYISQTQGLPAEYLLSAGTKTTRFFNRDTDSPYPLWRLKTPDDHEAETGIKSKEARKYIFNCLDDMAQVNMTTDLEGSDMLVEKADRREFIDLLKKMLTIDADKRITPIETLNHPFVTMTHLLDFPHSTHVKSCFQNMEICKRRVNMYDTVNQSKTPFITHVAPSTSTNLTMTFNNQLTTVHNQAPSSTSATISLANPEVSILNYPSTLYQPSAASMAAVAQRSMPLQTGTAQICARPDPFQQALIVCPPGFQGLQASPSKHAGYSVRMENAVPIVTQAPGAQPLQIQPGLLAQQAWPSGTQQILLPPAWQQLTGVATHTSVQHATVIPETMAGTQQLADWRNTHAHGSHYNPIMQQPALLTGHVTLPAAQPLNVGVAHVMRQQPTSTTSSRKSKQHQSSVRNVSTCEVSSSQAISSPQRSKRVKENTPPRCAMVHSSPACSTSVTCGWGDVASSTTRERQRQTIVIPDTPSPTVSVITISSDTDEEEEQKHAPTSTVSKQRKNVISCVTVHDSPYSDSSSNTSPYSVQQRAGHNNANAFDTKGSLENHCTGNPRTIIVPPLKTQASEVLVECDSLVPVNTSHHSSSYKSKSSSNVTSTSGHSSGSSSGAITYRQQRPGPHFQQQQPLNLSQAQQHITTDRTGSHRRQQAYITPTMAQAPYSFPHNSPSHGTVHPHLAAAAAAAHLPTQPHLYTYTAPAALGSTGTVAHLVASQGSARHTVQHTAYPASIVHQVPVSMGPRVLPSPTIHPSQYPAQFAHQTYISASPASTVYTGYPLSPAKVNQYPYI
Sequence of Protein kinase C eta type (Homo sapiens) (P24723 whole entry): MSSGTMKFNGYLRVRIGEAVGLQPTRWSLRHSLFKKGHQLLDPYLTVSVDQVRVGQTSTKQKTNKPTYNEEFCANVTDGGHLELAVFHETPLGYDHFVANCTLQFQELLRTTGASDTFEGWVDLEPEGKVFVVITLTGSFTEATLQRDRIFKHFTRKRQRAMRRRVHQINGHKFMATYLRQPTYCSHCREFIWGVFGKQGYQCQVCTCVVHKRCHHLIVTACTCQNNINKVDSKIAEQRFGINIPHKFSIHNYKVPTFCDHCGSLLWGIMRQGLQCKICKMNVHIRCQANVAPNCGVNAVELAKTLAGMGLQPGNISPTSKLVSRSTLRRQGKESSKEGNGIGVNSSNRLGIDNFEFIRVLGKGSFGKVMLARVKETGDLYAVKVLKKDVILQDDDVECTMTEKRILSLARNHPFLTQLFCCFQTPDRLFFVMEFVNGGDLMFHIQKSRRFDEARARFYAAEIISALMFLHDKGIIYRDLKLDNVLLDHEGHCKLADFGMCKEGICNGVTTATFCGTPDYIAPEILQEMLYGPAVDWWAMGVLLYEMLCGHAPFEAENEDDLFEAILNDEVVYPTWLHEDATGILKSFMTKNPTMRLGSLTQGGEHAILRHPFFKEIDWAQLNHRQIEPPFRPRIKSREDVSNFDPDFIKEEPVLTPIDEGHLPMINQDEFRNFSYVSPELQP

On to `O=C1Nc2ccc3ncsc3c2/C1=C/c1c[nH]cn1`, for which the residual activity – broadly, the signal under treatment as a percentage of the control signal – in assay [1] was 4%; in [2] it was 31%; in assay [3], 4%; in assay [4] it was 3%; in assay [5] it was 1%; in [6], 58%. For the same compound, the residual activity in assay [7] stood at 19%; in assay [8], 67%; in [9], 24%; in [10] it was 132%; in assay [11], 68%; in assay [12], 53%. Moreover, the residual activity is 23% in [13]; 5% in assay [14]; 49% in [15]; 10% in assay [16]; 85% (inactive) in [17]; 73% in [18]. Besides, the residual activity was determined as 5% in assay [19] and 4% in assay [20].

`c1cc(-c2cnn3cc(-c4ccc(OCCN5CCCCC5)cc4)cnc23)ccn1`: the residual activity in [1] came out at 14%; in [3] it was 45%; in assay [4], 38%; in assay [5], 4%; in [6] it was 64%; in assay [7] it was 18%. Besides, the residual activity in assay [8] came out at 32%; in [9] it was 4%; in assay [11], 143%; in assay [13] it was 106%; in assay [18] it was 86%; in assay [20] it was 54%.

With `O=C1NC(=O)c2c1c1c3ccccc3n3c1c1c2c2ccccc2n1C1CCC3O1`, the residual activity in assay [1] was 26%; in [2] it was -2%; in assay [3], -2%; in assay [4], 50%; in [5] it was 22%; in [6], 76%. For the same compound, the residual activity in assay [7] is 94%; in assay [8], 92%; in assay [9], 83%; in assay [10], 73%; in assay [13], 89%; in assay [14], 81%. In addition, the residual activity in assay [15] worked out at 7%; in [16], 13%; in assay [19] it was 87%; in assay [20], 49%.

Consider `CN[C@@H]1C[C@H]2O[C@@](C)([C@@H]1OC)n1c3ccccc3c3c4c(c5c6ccccc6n2c5c31)C(=O)NC4`, for which the figures for the residual activity in [2], in assay [3] and in [6] were 74%, 27% and 0%, respectively.

As for `C[S+]([O-])c1ccc(-c2nc(-c3ccc(F)cc3)c(-c3ccncc3)[nH]2)cc1` (stereo not given), the residual activity in assay [1] amounted to 100%; in [2], 110%; in [3], 102%; in assay [4], 88%; in assay [5], 35%; in assay [6] it was 105%. For the same compound, the residual activity in assay [7] is 52%; in assay [8], 93%; in assay [9] it was 61%; in [10], 102%; in assay [11], 117%; in assay [12], 111%. Further, the residual activity was 79% in assay [13]; 77% in assay [14]; 105% in assay [15]; 104% in assay [16]; 105% (inactive) in assay [17]; 101% in [18]. Also, the residual activity in assay [19] was found to be 123%; in assay [20], 66%.

On to `CC(C)[C@H](CO)Nc1nc(Nc2cccc(Cl)c2)c2ncn(C(C)C)c2n1`, for which the residual activity was 36% in assay [1]; 77% in assay [3]; 100% in [4]; 94% in [5]; 20% in assay [6]; 4% in [7]. In addition, the residual activity in [8] came out at 30%; in [9] it was 4%; in assay [10] it was 98%; in assay [11] it was 136%; in [12], 117%; in [13], 100%. The residual activity turned out to be 90% in assay [14]; 70% in assay [15]; 26% in assay [16]; 81% in assay [19]; 86% in [20].

Consider `CCc1nc(-c2ccc(OC)cc2)[nH]c1-c1ccncc1`, for which the residual activity in assay [4] came out at 45%; in [5], 4%; in assay [6], 72%; in [7], 64%; in [8], 115%; in assay [9], 104%. For the same compound, the residual activity in [10] turned out to be 112%; in [11] it was 128%; in assay [12], 104%; in assay [13], 105%; in assay [14] it was 73%; in assay [15], 108%. For the same compound, the residual activity in [16] was 105%; in assay [17] it was 107% (inactive); in [18] it was 105%.

For `COc1cc(OC)c(/C=C2\C(=O)Nc3ccccc32)c(OC)c1`, the residual activity was 96% in [1]; 103% in assay [2]; 98% in [3]; 70% in [4]; 61% in assay [5]; 89% in [6]. Further, the residual activity in assay [7] was 69%; in assay [8], 93%; in [10] it was 93%; in [11] it was 133%; in assay [13], 94%; in [14], 94%. Also, the residual activity in [15] turned out to be 85%; in [16], 90%; in [19] it was 84%; in [20] it was 90%.

As for `CC(C)(C)c1cc(C=C(C#N)C#N)cc(Br)c1O`, the residual activity was 71% in assay [1]; 101% in [2]; 98% in [3]; 105% in assay [4]; 54% in assay [5]; 77% in assay [6]. For the same compound, the residual activity was found to be 8% in [7]; 102% in [8]; 130% in [10]; 101% in [11]; 101% in assay [12]; 103% in assay [15]. The residual activity in assay [16] was 75%; in [17] it was 107% (inactive); in assay [19] it was 98%; in assay [20], 117%.

These data come from ChEMBL document CHEMBL2218924, “A broad activity screen in support of a chemogenomic map for kinase signalling research and drug discovery” (Biochem J, 2013).
